Sampled rows, rich in hits. Any-hit rate of the full collection: about 4.9%.
CSC inhib = blocks cancer stem cells. cancer stem cell-like cells viability, luminescence. AID 2717. 300,000 compounds, 1.1% hits. inhibition, % at 7.5 µM; in the data active = inhibition above about 75%; tested in HMLE shEcad cells
Beta apoptosis = beta cell apoptosis inhibition | INS-1E cytokine-induced death, ATP luminescence, 48 h; percent of positive-control rescue, neutral wells zero | protection from apoptosis, % (concentration not given with the values) | 300,000 compounds, 0.8% hits | AID 435005;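 active = Every replicate reaches about 75%, or at least half do and their mean reaches it too, limit read from the data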;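 also: 0% = cytokine-treated negative control wells and 100% = positive control rescue; higher means more ATP so stronger rescue from cytokine killing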
PP5 inh = inhibitors of human protein phosphatase 5 (PP5); 320,000 compounds, 0.18% hits; purified PP5c, OMFP substrate fluorescence; inhibition, % at 6.7 µM; AID 1987; P53041;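 active = inhibition above the campaign's mean inhibition across all tested compounds plus 3 SD, cut at about 9.5% in these data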;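 also: 0% = DMSO only and 100% = 100 µM cantharidin control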
Mdm2-MdmX inh = inhibitors of human Mdm2/MdmX interaction. 330,000 compounds, 3% hits. inhibition, % at 8 µM. SaOS-2 split-luciferase Mdm2/MdmX complementation, luminescence. O15151+Q00987;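 active = inhibition of at least 50% at 8 µM in the primary screen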
Target sequence (O15151 whole entry, looked up): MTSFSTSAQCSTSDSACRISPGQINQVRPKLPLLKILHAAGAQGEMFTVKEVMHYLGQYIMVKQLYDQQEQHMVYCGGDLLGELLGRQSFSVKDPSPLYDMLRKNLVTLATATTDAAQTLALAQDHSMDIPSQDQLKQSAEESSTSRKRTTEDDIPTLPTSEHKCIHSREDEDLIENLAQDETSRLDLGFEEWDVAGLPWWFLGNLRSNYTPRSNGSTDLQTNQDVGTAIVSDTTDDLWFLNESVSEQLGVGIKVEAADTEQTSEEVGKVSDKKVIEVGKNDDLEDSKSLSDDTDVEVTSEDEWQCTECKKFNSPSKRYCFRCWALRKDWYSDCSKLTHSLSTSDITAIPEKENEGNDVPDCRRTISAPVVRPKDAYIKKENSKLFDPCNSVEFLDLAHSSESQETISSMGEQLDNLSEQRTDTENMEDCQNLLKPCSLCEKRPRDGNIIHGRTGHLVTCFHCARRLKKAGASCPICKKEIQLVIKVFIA
Target sequence (Q00987 whole entry, looked up): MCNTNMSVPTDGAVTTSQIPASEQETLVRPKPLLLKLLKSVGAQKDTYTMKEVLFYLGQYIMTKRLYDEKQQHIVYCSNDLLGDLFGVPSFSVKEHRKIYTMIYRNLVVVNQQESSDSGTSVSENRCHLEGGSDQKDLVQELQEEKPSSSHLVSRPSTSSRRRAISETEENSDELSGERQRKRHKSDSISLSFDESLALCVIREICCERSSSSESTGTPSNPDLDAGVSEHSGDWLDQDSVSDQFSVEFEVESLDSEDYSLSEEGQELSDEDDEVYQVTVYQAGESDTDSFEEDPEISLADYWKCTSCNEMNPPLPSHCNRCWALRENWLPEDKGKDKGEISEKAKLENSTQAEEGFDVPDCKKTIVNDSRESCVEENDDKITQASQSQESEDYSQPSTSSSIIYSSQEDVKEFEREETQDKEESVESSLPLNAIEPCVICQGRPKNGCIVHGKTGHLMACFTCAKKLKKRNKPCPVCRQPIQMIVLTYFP
PP1 counter = counter-screen for PP5 inhibitors: inhibitors of human PP1-alpha; P62136; inhibition, % at 6.7 µM; purified PP1alpha, OMFP fluorescence; AID 2235; 320,000 compounds, 0.9% hits;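 active = inhibition above the mean inhibition of all tested compounds plus 3 SD, computed separately for each screening campaign, cut at about 15% in these data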
Calb FLC = C. albicans growth modulation with fluconazole; C. albicans CaCi-2 (fluconazole-resistant clinical isolate) + fluconazole, Alamar Blue growth, 48 h; growth inhibition, % (no concentration beside the values); 300,000 compounds, 0.57% hits; AID 1979;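 active = growth inhibition above about 58% in most replicates, limit read from the data, passing the limit was not always enough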;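 also: all wells also contain fluconazole at 8 µg/ml as a sub-toxic cotreatment; 0% = median of DMSO wells and 100% = median of geldanamycin control wells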
Mdm2 MdmX conf = human Mdm2/MdmX binding inhibition, confirmed. shares compounds with Mdm2-MdmX inh. inhibition, % at 8 µM. AID 489028. 10,000 compounds, 55% hits. luminescent assay; in the data active = inhibition above about 40%
FLuc counter = inhibits full-length luciferase, flagging false Mdm2/MdmX hits; shares compounds with Mdm2-MdmX inh; SaOS-2 full-length luciferase counterscreen, luminescence; inhibition, % at 8 µM; 6,200 compounds, 77% hits; AID 504607;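 active = mean inhibition at 8 µM reaching about 37%, which flags the compound as non-specific, limit read from the data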;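 also: p53-null SaOS-2 cells with luciferase driven by a doxycycline-inducible promoter; compound on cells about two nights before reading with doxycycline added after day one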
Numbers without * were called inactive; ? = inconclusive; . = no result shown.

SMILES	CSC inhib	Beta apoptosis	PP5 inh	Mdm2-MdmX inh	PP1 counter	Calb FLC	Mdm2 MdmX conf	FLuc counter
N#C/C(=C\c1ccc(OCc2ccc(C(=O)O)cc2)cc1)C(=O)N1CCOCC1	25.2	4.2	-0.2	55.5*	-2.1	-1.5	44.4*	21.1
Cc1ccc2[nH]c(O)c(N=NC(N)=S)c2c1	-9.6	-1.3	3.7	10.4	4.3	6.4	.	.
Cc1[nH]c2ccccc2c1/C=C/c1nc2ccccc2c(=O)n1-c1ccc([N+](=O)[O-])cc1	9.3	6.8	0.1	64.3*	4.1	21.0	-16.2	.
O=[N+]([O-])c1ccc(Sc2nc3ccccc3o2)c([N+](=O)[O-])c1	105.6*	47.9	3.7	98.9*	9.8	93.2*	75.7*	2.6
O=C(CNC(=O)c1ccc2c(c1)OCCO2)N/N=C/c1ccc([N+](=O)[O-])cc1	.	-1.8	1.9	24.5	1.1	-1.0	.	.
CCn1c(=O)n(CC)c2cc(N3CCCC3)c(NC(=O)c3cc(Br)ccc3OC)cc21	14.5	47.0	-0.2	75.2*	2.1	24.9	20.3	.
CCC(CO)Oc1cc(NCc2ccccc2Cl)c2ncn(C(C)C)c2c1 (stereo not drawn)	-1.9	-3.3	3.6	9.9	0.6	.	.	.
COc1ccc(CCNC(=O)c2cc3c(=O)n4cccc(C)c4nc3n(CCCN3CCOCC3)c2=N)cc1	11.0	27.1	-0.6	65.1*	-6.8	-4.2	16.8	.
Cc1cccc(NC(=O)/C(C#N)=C/c2cn(CC(=O)NCc3ccco3)c3ccccc23)c1C	9.0	-3.8	0.7	89.5*	13.9	-13.2	49.4*	64.5*
CCOC(=O)c1cc([N+](=O)[O-])sc1NC(=O)c1ccc(S(=O)(=O)N2CC3(C)CC2CC(C)(C)C3)cc1 (stereo not drawn)	44.4	31.8	-1.6	95.1*	-5.8	-5.1	51.1*	57.2*
Cc1ccccc1C1=NC(C(F)(F)F)(C(F)(F)F)c2c(n(C)c(=O)n(C)c2=O)N1	-2.3	1.4	-1.4	-24.1	-1.4	-0.1	.	.
Cc1ccc(-c2cc(C(=O)NCCCN3CCOCC3)c3ccc(Cl)c(C)c3n2)cc1	26.4	33.5	1.5	50.5*	7.5	18.4	41.7*	75.0*
N=C1S/C(=C\c2cccc3ccccc23)C(=O)N1c1ccc(F)cc1	97.2*	10.1	1.3	55.7*	17.2*	28.5	48.6*	61.9*
CCN(CC)S(=O)(=O)c1ccc(C(=O)Nn2cnnc2)cc1	-7.7	-5.0	-1.2	-23.9	0.2	2.7	.	.
NC(=O)c1nc(-c2ccco2)nc2c1[nH]c(=O)n2-c1ccc(Cl)c(Cl)c1	1.1	29.6	0.3	75.3*	6.7	-1.4	13.9	.
O=C(O)c1ccc(CS(=O)(=O)c2c(Cl)cccc2Cl)o1	11.2	0.3	-2.2	-23.0	1.8	16.7	.	.
CC(=O)Nc1sc2c(c1-c1nc3ccccc3s1)CN(C(C)C)CC2	.	96.7*	.	98.7*	.	.	93.5*	56.6*
CCN1CCN(C(CNS(=O)(=O)c2ccc(Br)cc2)c2cccnc2)CC1 (stereo not drawn)	-2.2	2.7	-0.7	5.0	-3.8	-3.6	.	.
COc1cccc(-c2nc(-c3ccccc3)nc(N3CCN(C)CC3)c2C#N)c1	-10.9	13.2	2.8	66.4*	-3.1	-4.2	53.9*	77.3*
Cc1ccc(-c2cc(C(=O)N3CCN(c4ccccc4O)CC3)c3ccccc3n2)o1	6.3	9.0	2.4	5.1	-2.9	1.2	.	.
CCOc1cc(/C=C2\CCC/C(=C\c3cc(Cl)c(O)c(OCC)c3)C2=O)cc(Cl)c1O	-8.9	74.5*	-1.1	100.3*	0.0	-8.5	93.5*	20.6
CCCCCCCCSc1nnc(CSc2nc3nc(C)cc(C)n3n2)o1	61.8	?	4.1	17.7	11.3	1.6	.	.
COc1ccc(NS(=O)(=O)c2cccc(C(=O)NNC(=O)c3cc(C)oc3C)c2)cc1	18.0	4.2	4.3	10.1	8.9	2.1	.	.
O=C1c2cccc3c(N4CCCCC4)ccc(c23)C(=O)N1c1ccccn1	-2.7	3.9	1.0	2.5	-1.4	2.4	.	.
COc1ccc(Br)cc1/C=N/NC(=O)c1cccnc1	3.5	-12.2	2.1	30.5	-2.8	-1.9	.	.
SMILES	CSC inhib	Beta apoptosis	PP5 inh	Mdm2-MdmX inh	PP1 counter	Calb FLC	Mdm2 MdmX conf	FLuc counter
COc1ccccc1OCCn1c(C)c(C=O)c2ccccc21	-10.1	10.1	1.3	23.5	1.1	11.8	.	.
Nc1ncnc2c1C(c1ccccc1)c1c(ccc3ccccc13)O2 (stereo not drawn)	.	0.1	.	88.0*	.	.	53.1*	62.8*
COc1cc(Nc2nc3ccccc3nc2NS(=O)(=O)c2ccc([N+](=O)[O-])cc2)cc(OC)c1OC	10.6	19.8	2.9	68.4*	-1.8	.	36.0	55.2*
Fc1ccc(CNC(=S)NC2CCCCCC2)cc1	-9.8	1.4	1.9	13.1	-0.5	-27.5	.	.
COc1ccc(-c2cc(C#N)nc(Oc3ccc(Cl)cc3)n2)cc1	-0.8	9.8	-1.1	37.0	-3.5	5.3	.	.
COc1cccc(C(=O)CSc2nnnn2C2CCCCC2)c1	-4.6	0.0	-0.7	-16.0	1.1	-11.3	.	.
CC(C)(O)C#Cc1ccc([C@@H]2C[C@H]3CN(c4ccccc4)C(=O)[C@]34CCCN24)s1	40.8	33.0	2.0	63.6*	1.3	-4.3	41.4*	60.0*
CCN(CC)C(=O)COc1ccc(/C=N/NC(=O)c2cc(-c3ccccc3OC)nc3ccccc23)cc1OC	0.7	2.5	3.6	13.5	3.0	13.3	.	.
Cc1ccccc1NC(=O)c1ccc(N/N=C/c2ccccc2O)c([N+](=O)[O-])c1	6.5	11.2	-0.1	74.4*	1.4	-3.7	22.4	62.2*
COc1cccc(CNC(=O)Cc2ccc(-c3ccccc3)cc2)c1	.	-0.2	1.4	66.6*	2.3	-2.0	58.9*	61.5*
COc1cc(Nc2c3c(nc4ccccc24)CCC3)cc(OC)c1OC	57.8	9.2	0.1	87.6*	-0.7	-2.0	74.3*	63.5*
Cc1ccc(S(=O)(=O)N2CCN(CC(=O)N/N=C\c3ccc(O)c(O)c3)CC2)cc1	11.6	-1.9	1.4	20.8	-0.8	6.8	.	.
COc1ccc(NC(=O)COC(=O)CCCc2c[nH]c3ccccc23)cc1	-5.8	.	6.7	-7.3	-5.7	12.4	.	.
O=C(N/N=C/c1ccccn1)c1cc(-c2ccc(Cl)cc2)nc2ccccc12	31.5	43.4	-1.1	76.0*	0.4	60.8*	34.8	.
CCOC(Cn1ccc(=O)[nH]c1=O)OCC	-7.3	-7.8	-0.4	2.0	-0.9	2.2	.	.
COc1ccc(Cn2c(C(F)(F)F)ccc(C(N)=O)c2=O)cc1	-9.7	-7.3	1.2	-18.0	-0.1	-10.0	.	.
Cn1c(CNC(=O)c2ccccc2F)nnc1SCCOc1ccccc1	10.6	-1.1	2.9	-12.7	-2.6	22.9	.	.
Cc1cccc(C(O)(C(=O)NNc2ccc3ccccc3n2)c2cccc(C)c2)c1	.	2.2	1.7	53.2*	5.3	-4.0	31.1	.
